Consider nine compounds from PubChem BioAssay (Tox21).

The nature of experiment [1]: qHTS assay for identifying genotoxic compounds that show differential cytotoxicity against isogenic chicken DT40 cell lines with known DNA damage response pathways - wild type cell line (AID 743012). Also: nearly all actives have a fitted effect of over 60% in size. Also: potency is read from the fitted curve at half-maximal effect. The gist of the method:
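First, wild type DT40 cells were plated at 300 per well and equilibrated about 0.5 h at 37 C/5% CO2. Next, compounds in DMSO were added and exposure lasted 40 h. Finally, CellTiter-Glo was added for 30 min at room temperature and luminescence recorded.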
Background: qHTS replaces the single test concentration by a dilution series.

Experiment [2] in a line: qHTS assay for identifying genotoxic compounds that show differential cytotoxicity against isogenic chicken DT40 cell lines with known DNA damage response pathways - Rev3 mutant cell line (AID 743014). Also: potency is read from the fitted curve at half-maximal effect; nearly all actives have a fitted effect of over 55% in size.
A short description of experiment [3]: qHTS assay for identifying genotoxic compounds that show differential cytotoxicity against isogenic chicken DT40 cell lines with known DNA damage response pathways - Rad54/Ku70 mutant cell line (AID 743015). Also: nearly all actives have a fitted effect of over 60% in size. Also: potency is read from the fitted curve at half-maximal effect.
Experiment [4] in a line: qHTS assay to identify small molecule antagonists of the androgen receptor (AR) signaling pathway using the MDA cell line - cell viability counter screen (AID 743041; also: nearly all actives have a fitted effect of over 45% in size; also: potency is read from the fitted curve at half-maximal effect). In short, it runs like this: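 MDA-kb2 AR-luc human breast carcinoma cells (MMTV-luciferase, AR/GR responsive) were treated with compounds plus R1881 agonist for 16 h at 37 °C. Viability was read as CellTiter-Fluor fluorescence in the same wells as the reporter assay.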

Experiment [5] relates to thyroid hormone receptor (rat, GH3 cells). Briefly: qHTS assay to identify small molecule agonists of the thyroid receptor (TR) signaling pathway (AID 743066; calls by dose curve).
The nature of experiment [6]: qHTS assay to identify small molecule antagonists of the estrogen receptor alpha (ER-alpha) signaling pathway - cell viability counter screen (AID 743074; calls by dose curve; also: nearly all actives have a fitted effect of over 45% in size; also: potency is read from the fitted curve at half-maximal effect).
The nature of experiment [7]: qHTS assay to identify small molecule antagonists of the estrogen receptor alpha (ER-alpha) signaling pathway using the BG1 cell line - cell viability counter screen (AID 743081).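 Also: compound given together with 17beta-estradiol as the ER stimulus; nearly all actives have a fitted effect of over 45% in size.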 Also: potency is read from the fitted curve at half-maximal effect.
In another experiment the target is Aromatase (Homo sapiens) (UniProt P11511). Briefly: qHTS assay to identify aromatase inhibitors (AID 743083). Also: nearly all actives have a fitted effect of over 55% in size. Also: potency is read from the fitted curve at half-maximal effect.
Experiment [8] is described as follows: qHTS assay to identify small molecule antagonists of the thyroid receptor (TR) signaling pathway - cell viability counter screen (AID 743064). Also: potency is read from the fitted curve at half-maximal effect; nearly all actives have a fitted effect of over 50% in size. In short, it runs like this: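 Viability of T3-stimulated (1 nM final) GH3.TRE-Luc cells is measured by CellTiter-Fluor fluorescence after 23.5 h compound exposure at 37 °C plus 30 min reagent incubation.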
Experiment [9] can be described thus: qHTS assay to identify small molecule antagonists of the androgen receptor (AR) signaling pathway - cell viability counter screen (AID 743033; also: nearly all actives have a fitted effect of over 45% in size; also: potency is read from the fitted curve at half-maximal effect).
A short description of experiment [10]: qHTS assay to identify small molecule antagonists of the thyroid receptor (TR) signaling pathway (AID 743065). Also: potency is read from the fitted curve at half-maximal effect; nearly all actives have a fitted effect of over 55% in size. The gist of the method:
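GH3.TRE-Luc rat pituitary cells carrying two TR response elements driving luciferase were plated for 4 h, given compound plus 1 nM T3 (final), and incubated 23.5 h at 37 C. ONE-Glo luminescence measured reporter inhibition; CellTiter-Fluor fluorescence tracked cytotoxicity.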

Experiment [11] concerns the target Estrogen receptor (Homo sapiens) (UniProt P03372). Briefly: qHTS assay to identify small molecule antagonists of the estrogen receptor alpha (ER-alpha) signaling pathway (AID 743069; active = well fitted curve in the direction sought with a large enough effect in the signal ratio in the repeat runs, not every such curve was filed as active; inconclusive = weak or mixed curves, or effect the other way; inactive = no such curve, though single readings can be large or run the other way; the % refers to the signal ratio). In short, it runs like this:
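HEK293 cells stably carrying an ER-alpha-UAS-bla beta-lactamase reporter were pre-cultured overnight in 2% charcoal-stripped FBS medium. Test compounds in DMSO were added together with 17beta-estradiol for 18 hr at 37C. Read-out was fluorescence after 2 hr with LiveBLAzer B/G FRET substrate at room temperature.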

For experiment [12] the target is unchanged. Nature of the experiment: qHTS assay to identify small molecule agonists of the estrogen receptor alpha (ER-alpha) signaling pathway (AID 743075; calls by dose curve; also: potency is read from the fitted curve at half-maximal effect).
The target is the same in experiment [13]. Briefly: qHTS assay to identify small molecule agonists of the estrogen receptor alpha (ER-alpha) signaling pathway using the BG1 cell line (AID 743079). Also: nearly all actives have a fitted effect of over 20% in size.
Experiment [14] is described as follows: qHTS assay to identify small molecule antagonists of the estrogen receptor alpha (ER-alpha) signaling pathway using the BG1 cell line (AID 743080; calls by dose curve;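 also: BG1 cells stimulated with 17beta-estradiol alongside compound; nearly all actives have a fitted effect of over 25% in size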; also: potency is read from the fitted curve at half-maximal effect). In short, it runs like this: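 Seeding, 24 h rest, compound transfer from DMSO, 17beta-estradiol addition, 21.5 h incubation, CellTiter-Fluor (30 min, 37 C), then ONE-Glo (30 min, room temperature): this sequence was run on BG1-Luc-4E2 reporter cells.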

The target of experiment [15] is Androgen receptor (Homo sapiens) (UniProt P10275). Briefly: qHTS assay to identify small molecule antagonists of the androgen receptor (AR) signaling pathway (AID 743035; active = well fitted inhibition curve with a large enough effect in the signal ratio in the repeat runs, not every such curve was filed as active; inconclusive = weak or mixed curves, or effect the other way; inactive = no such curve, though single readings can be large or run the other way; the % refers to the signal ratio; also: potency is read from the fitted curve at half-maximal effect). In short, it runs like this:
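Beta-lactamase FRET read (2 h RT incubation with LiveBLAzer B/G) following 16 h of compound plus R1881 treatment of AR-UAS-bla HEK293 cells, which had been pre-incubated 4 h at 37C.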

For experiment [16] the target is unchanged. Briefly: qHTS assay to identify small molecule agonists of the androgen receptor (AR) signaling pathway using the MDA cell line (AID 743040; also: nearly all actives have a fitted effect of over 20% in size). The gist of the method:
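MDA-kb2 breast carcinoma cells stably carrying an MMTV-driven luciferase reporter (AR- and GR-responsive) were seeded and held 5 h at 37C, 0% CO2, then exposed to compounds in DMSO for 16 h. Luminescence was read 30 min after ONE-Glo addition.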

Experiment [17] has the same target. Briefly: qHTS assay to identify small molecule antagonists of the androgen receptor (AR) signaling pathway using the MDA cell line (AID 743042; also: potency is read from the fitted curve at half-maximal effect; nearly all actives have a fitted effect of over 55% in size). The gist of the method: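 MDA-kb2 cells (human breast carcinoma, stably carrying an MMTV-luciferase reporter responsive to AR and GR) were plated at 3,000 cells/well and preincubated 5 hr at 37C, then given compound plus R1881 agonist for 16 h. ONE-Glo luminescence was read.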

Several values for one entry are separate records, joined by “and”; a condition that tells them apart may be missing. Equal values may be shown once. Activity calls are given as the source filed them. Unless noted, calls follow the shape of the dose curve; as a rule, active = well fitted curve in the direction sought with a large enough effect in the repeat runs; inconclusive = weak or mixed curves; inactive = no such curve, though single readings can be large; an effect the other way counts as inactive or inconclusive.

Sequence of Aromatase (Homo sapiens) (P11511 whole entry, looked up): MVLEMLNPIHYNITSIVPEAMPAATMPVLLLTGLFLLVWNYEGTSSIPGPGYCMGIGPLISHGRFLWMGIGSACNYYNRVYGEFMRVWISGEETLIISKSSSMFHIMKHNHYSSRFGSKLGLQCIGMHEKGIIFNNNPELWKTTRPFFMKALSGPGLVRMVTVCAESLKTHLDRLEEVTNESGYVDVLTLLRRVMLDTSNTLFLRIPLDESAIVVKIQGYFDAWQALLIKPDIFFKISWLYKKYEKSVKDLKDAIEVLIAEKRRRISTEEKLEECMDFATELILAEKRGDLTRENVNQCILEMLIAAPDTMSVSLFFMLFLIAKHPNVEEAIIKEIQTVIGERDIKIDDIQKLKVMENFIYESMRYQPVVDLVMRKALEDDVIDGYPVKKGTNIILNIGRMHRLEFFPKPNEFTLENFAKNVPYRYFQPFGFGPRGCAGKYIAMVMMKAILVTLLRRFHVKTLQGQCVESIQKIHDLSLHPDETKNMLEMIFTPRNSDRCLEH
Sequence of Estrogen receptor (Homo sapiens) (P03372 whole entry, looked up): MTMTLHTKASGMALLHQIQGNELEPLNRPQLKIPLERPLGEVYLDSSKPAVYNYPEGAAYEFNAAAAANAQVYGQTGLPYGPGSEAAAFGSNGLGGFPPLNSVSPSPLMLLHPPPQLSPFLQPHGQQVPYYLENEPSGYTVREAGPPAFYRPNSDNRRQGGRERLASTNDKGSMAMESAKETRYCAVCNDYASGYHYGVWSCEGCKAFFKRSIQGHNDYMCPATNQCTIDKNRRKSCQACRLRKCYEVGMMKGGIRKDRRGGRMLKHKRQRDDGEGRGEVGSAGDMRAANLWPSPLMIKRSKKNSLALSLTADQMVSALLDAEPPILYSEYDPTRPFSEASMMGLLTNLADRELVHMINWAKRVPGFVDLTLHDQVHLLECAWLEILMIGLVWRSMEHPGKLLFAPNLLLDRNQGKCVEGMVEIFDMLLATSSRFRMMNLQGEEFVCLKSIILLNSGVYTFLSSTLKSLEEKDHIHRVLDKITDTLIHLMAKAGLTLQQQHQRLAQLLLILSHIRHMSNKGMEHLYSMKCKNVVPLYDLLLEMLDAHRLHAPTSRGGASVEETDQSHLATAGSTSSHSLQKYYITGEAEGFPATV
Sequence of Androgen receptor (Homo sapiens) (P10275 whole entry, looked up): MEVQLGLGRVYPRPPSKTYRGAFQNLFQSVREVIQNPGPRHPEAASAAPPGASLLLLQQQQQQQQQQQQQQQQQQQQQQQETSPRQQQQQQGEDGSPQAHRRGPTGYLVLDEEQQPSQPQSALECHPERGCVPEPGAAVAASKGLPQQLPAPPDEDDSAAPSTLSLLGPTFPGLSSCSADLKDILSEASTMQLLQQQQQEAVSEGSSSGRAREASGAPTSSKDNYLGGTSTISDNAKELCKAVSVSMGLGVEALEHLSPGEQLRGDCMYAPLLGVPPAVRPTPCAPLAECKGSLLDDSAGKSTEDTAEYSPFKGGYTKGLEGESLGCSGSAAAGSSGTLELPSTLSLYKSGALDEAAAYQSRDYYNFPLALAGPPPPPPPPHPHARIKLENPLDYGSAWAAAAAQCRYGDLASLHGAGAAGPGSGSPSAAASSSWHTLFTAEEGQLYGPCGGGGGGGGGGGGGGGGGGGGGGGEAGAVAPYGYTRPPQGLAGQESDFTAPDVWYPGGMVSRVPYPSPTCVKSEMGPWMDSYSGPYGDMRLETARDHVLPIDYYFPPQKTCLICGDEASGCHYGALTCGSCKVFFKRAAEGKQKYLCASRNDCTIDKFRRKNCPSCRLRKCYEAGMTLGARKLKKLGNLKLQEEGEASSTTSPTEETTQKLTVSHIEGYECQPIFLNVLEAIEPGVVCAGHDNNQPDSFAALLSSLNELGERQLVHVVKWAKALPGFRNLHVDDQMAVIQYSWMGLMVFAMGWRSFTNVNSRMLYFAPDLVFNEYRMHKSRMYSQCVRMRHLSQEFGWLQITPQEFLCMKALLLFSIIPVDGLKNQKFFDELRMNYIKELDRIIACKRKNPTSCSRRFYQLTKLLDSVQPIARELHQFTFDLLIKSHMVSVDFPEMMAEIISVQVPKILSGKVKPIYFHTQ

As for `OC(c1ccc(Cl)cc1)(c1ccc(Cl)cc1)C(Cl)(Cl)Cl`, the Potency in experiment [1] was 61.1 µM (active); in experiment [2] it was 48.6 µM (active); in [3], 48.6 µM (active); with Aromatase (Homo sapiens), 61.1 µM (active). Also, the Potency entry in experiment [4], in [6] and in experiment [7] was “inactive” in each case. The call in [5] was inactive.

For `CC(=O)[O-].CC(=O)[O-].O.O.[Cd+2]`, the Potency in experiment [1] was 67.6 µM (active); in experiment [3], 60.3 µM (active); in experiment [8] it was 24 µM (active); in experiment [6], 43 µM (active). Besides, the Potency result in experiment [4] and in experiment [7] was “inactive” throughout. For the same compound, the outcome in experiment [5] was inactive.

For the compound `N#CCCC(Br)(C#N)CBr` (centres undefined), the Potency was 4.33 µM (active) in [1]; 6.11 µM (active) in experiment [2]; 7.7 µM (active) in experiment [3]; 24.5 µM (active) in experiment [9]; 15.4 µM (active) in [8]; 13.7 µM (active) in experiment [10]. In addition, the Potency in the experiment with Aromatase (Homo sapiens) was 24.3 µM (active). In experiment [5], the call was inactive. Besides, the Potency entry in experiment [11], in experiment [6], in experiment [12], in experiment [13], in [14] and in experiment [7] was “inactive” in each case.

`COc1ccc(N)cc1N`: the Potency in experiment [1] was 11.7 µM (active); in [2], 3.98 µM (active) and 5.87 µM (active); in [3] it was 9.99 µM (active) and 7.38 µM (active); in [9], 16 µM (active) and 18.7 µM (active); in [8], 37 µM (active); with Aromatase (Homo sapiens), 12.6 µM (active) and 33 µM (active). Further, the Potency result in experiment [4] and in [7] was “inactive” each time. For the same compound, the outcome in [5] was inactive.

For `CC(=O)/C=C/c1ccc2c(c1)OCO2`, the Potency in experiment [3] is 61.4 µM (active); in experiment [15] it was 12.4 µM (active); in experiment [17] it was 61.4 µM (active). Also, the Potency result in [9], in experiment [16], in [4], in [6], in experiment [12] and in experiment [13] was “inactive” in each case. The Potency entry (in [7]; with Aromatase (Homo sapiens)) was “inactive” throughout. The compound was called inactive in [5].

Consider `CCc1nn(C)c(C(=O)NCc2ccc(C(C)(C)C)cc2)c1Cl`, for which the Potency in [1] is 0.077 µM (active); in [2], 0.0863 µM (active); in [3], 0.0545 µM (active); in [9] it was 0.195 µM (active); in experiment [4] it was 0.0863 µM (active); in [10], 0.77 µM (active). Moreover, the results for the Potency (in experiment [14]; in experiment [7]; with Aromatase (Homo sapiens)) were 0.0243 µM (active), 30.6 µM (active) and 61.1 µM (active), respectively.

In the case of `[Hg+2].[I-].[I-]`, the Potency in experiment [1] is 1.37 µM (active); in experiment [2] it was 1.22 µM (active); in experiment [3], 0.77 µM (active); in experiment [4], 54.5 µM (active); in experiment [8] it was 1.54 µM (active); in experiment [10], 0.77 µM (active). Also, the Potency in [6] was 43.6 µM (active); in experiment [12], 54.9 µM [inconclusive] (active); in experiment [7], 68.6 µM (active); with Aromatase (Homo sapiens) it was 8.63 µM (active). Besides, the compound was called inactive in experiment [5].

`CCCCN(CCCC)C(=S)[S-].CCCCN(CCCC)C(=S)[S-].[Zn+2]`: the Potency result (in experiment [1]; in experiment [3]; in experiment [9]; in experiment [4]; with Aromatase (Homo sapiens)) was “inactive” each time. Besides, the Potency in experiment [8] was 18.8 µM (active) and 7.69 µM (active); in experiment [10] it was 13.3 µM (active) and 9.68 µM (active); in experiment [6], 19 µM (active) and 12.3 µM (active); in experiment [12], 30.1 µM [inconclusive] (active); in experiment [7] it was 21.1 µM (active) and 38.5 µM (active).

For `O=C(Nc1ccc2[nH]ccc2c1)c1cc2cc(F)ccc2n1Cc1cccc(F)c1`, the Potency in experiment [1] was 19.3 µM (active); in experiment [2] it was 27.3 µM (active); in experiment [3] it was 17.2 µM (active); in [9] it was 49 µM (active); in experiment [8], 10.9 µM (active); in [10], 13.7 µM (active). Besides, the Potency result in experiment [11], in experiment [6] and in experiment [7] was “inactive” throughout.
